Data from ChEMBL document CHEMBL1157539, “Thousands of chemical starting points for antimalarial lead identification” (Nature, 2010).

Key:
Type in all cases: functional
Plasmodium falciparum [1] = assay: GSK_TCMDC: Inhibition of Plasmodium falciparum 3D7 in whole red blood cells, using parasite LDH activity as an index of growth. Test compounds present at 2uM
Plasmodium falciparum [2] = assay: GSK_TCMDC: Inhibition of Plasmodium falciparum Dd2 in whole red blood cells, using parasite LDH activity as an index of growth. Test compounds present at 2uM
HepG2 = assay: GSK_TCMDC: Percent inhibition of human HepG2 cell line. Test compounds present at 10uM.

SMILES | Inhibition (Plasmodium falciparum [1]) [%] | Inhibition (Plasmodium falciparum [2]) [%] | Inhibition (HepG2) [%]
CC1(C)N=C(N)N=C(N)N1c1cccc(Cl)c1.Cl | 96 | 96 | 69
Clc1ncnc2ncn(Cc3cccc(Br)c3)c12 | 91 | 56 | 0
Cc1nc(N)nc(N)c1OCc1ccc(Cl)c(Cl)c1.Cl | 97 | 5 | 14
CCNc1cc(C(=O)N[C@@H](Cc2ccccc2)[C@H](O)CNC23CCC(CC2)CC3)cc(N2CCCCS2(=O)=O)c1.Cl | 99 | 98 | 10
NC(=O)COc1cccc2c1CCN(CCN1CCC(NC(=O)c3ccc(-c4ccc(Cl)cc4)cc3)CC1)C2 | 92 | 6 | 44
COc1ccc(C(C(=O)NC2CCN(C[C@H](O)c3ccnc4ccc(OC)cc34)CC2)N2CCc3ccccc3C2)cc1 (some centres undefined) | 96 | 30 | 19
Cl.Nc1ccnc2ccc(NC(=O)CCCCCc3ccccc3)cc12 | 96 | 30 | 47
CN(C)c1ccc(-c2csc(C(=O)NCC3CCN(Cc4ccc(C(C)(C)C)cc4)C3)c2)cc1.O=C(O)C(F)(F)F (centres undefined) | 97 | 64 | 29
COc1cc(OC)cc(-c2nc3ccc(OCCN(C)C)c(C#N)c3[nH]2)c1 | 99 | 25 | 4
Cn1nccc1C(=O)NCCNCc1cccc(-c2cccc(-c3nc4cc(C(F)(F)F)ccc4[nH]3)c2)c1.O=C(O)C(F)(F)F | 100 | 99 | 39
CN(CCC(CCN1CCC(c2c[nH]c3ccccc23)CC1)c1ccccc1)C(=O)Nc1ccc(Cl)c(Cl)c1 (centres undefined) | 91 | 21 | 50
CC(C)N1CCN(C(=O)c2ccc(CN(C)CCCN3CCN(c4cccc(Cl)c4Cl)CC3)s2)CC1.Cl | 94 | 35 | 74
N#Cc1cccc(NC(=O)NC2CCN(CCCCCNC(=O)C3CC3c3ccc(Cl)c(Cl)c3)CC2)c1 (centres undefined) | 100 | 0 | 36
CCN1CCN(CCCNc2c3ccc(Cl)cc3nc3ccc(OC)cc23)CC1.Cl | 97 | 100 | 34
Cc1cn(CC(=O)Nc2cccc(-c3cccc(-c4nc5cccc(C)c5[nH]4)c3)c2)c(=O)[nH]c1=O | 100 | 100 | 2
CC(C)n1c(C2CCN(CC3CCN(C(=O)/C=C/c4ccc(Cl)c(Cl)c4)CC3)CC2)nc2ccccc21 | 94 | 7 | 36
CN(C)C(=O)c1ccc(CN(Cc2ccc3c(c2)OCCO3)Cc2ccc3c(c2)OCO3)cc1 | 89 | 95 | 0
Cl.Nc1c2c(nc3ccc(NC(=O)CCCc4ccccc4)cc13)CCCC2 | 100 | 42 | 73
FC(F)(F)c1cccc(CNCC2CCN(CC3CCCCC3)CC2)c1.O=C(O)C(F)(F)F | 100 | 24 | 21
N#Cc1ccc(C(=O)Nc2cc(-c3cccc(O)c3)cc3[nH]ncc23)cc1 | 90 | 79 | 15
Cl.N#Cc1cccc(C(O)C2CN(CCC3CCCCC3)CCC2(O)c2ccccc2)c1 (centres undefined) | 98 | 100 | 0
O=C(Nc1cccc(-c2nn3ccccc3c2-c2ccnc(Nc3cccc(C(F)(F)F)c3)n2)c1)c1c(F)cccc1F | 97 | 91 | 43
N#Cc1ccc(N/C(=N\c2ccccc2Cl)NC2CCN(Cc3ccccc3)CC2)c(O)c1 | 100 | 97 | 31
CN1CCC(N2CCN(Cc3cccc(-c4cccc(-c5nc6ccccc6[nH]5)c4)c3)CC2)CC1.O=C(O)C(F)(F)F | 100 | 100 | 19
Fc1ccc(Nc2ccnc3cc(-c4cccc(CNCCN5CCOCC5)c4)ccc23)c(Cl)c1 | 100 | 99 | 26
CC1CCCCN1CCCNc1nc(NCc2ccccc2)c2ccccc2n1 (centres undefined) | 95 | 14 | 24
N#Cc1cccc(-c2nc(NCc3cccc(C(F)(F)F)c3)nn2-c2cccc(C(F)(F)F)c2)c1 | 94 | 88 | 12
CN1CCC(NCc2ccc(-c3cccc(-c4nc5ccccc5[nH]4)c3)cc2)CC1.O=C(O)C(F)(F)F | 100 | 96 | 50
